Measurements: ChEMBL document CHEMBL1961873, “Compounds: GSK PKIS; Assays: Nanosyn kinase panel” (2012)

Tests used:
[1] = target: Serine/threonine-protein kinase MARK2 (Homo sapiens) (UniProt Q7KZI7); details: at 1 µM
[2] = target: PAS domain-containing serine/threonine-protein kinase (Homo sapiens) (UniProt Q96RG2); details: at 0.1 µM
[3] = target: PAS domain-containing serine/threonine-protein kinase (Homo sapiens) (UniProt Q96RG2); details: at 1 µM
[4] = target: Phosphorylase b kinase gamma catalytic chain, skeletal muscle/heart isoform (Homo sapiens) (UniProt Q16816); details: at 0.1 µM
[5] = target: Phosphorylase b kinase gamma catalytic chain, skeletal muscle/heart isoform (Homo sapiens) (UniProt Q16816); details: at 1 µM
[6] = target: T1, Phosphorylase b kinase gamma catalytic chain, liver/testis isoform (Homo sapiens) (UniProt P15735); details: at 0.1 µM
T1 sequence (whole entry): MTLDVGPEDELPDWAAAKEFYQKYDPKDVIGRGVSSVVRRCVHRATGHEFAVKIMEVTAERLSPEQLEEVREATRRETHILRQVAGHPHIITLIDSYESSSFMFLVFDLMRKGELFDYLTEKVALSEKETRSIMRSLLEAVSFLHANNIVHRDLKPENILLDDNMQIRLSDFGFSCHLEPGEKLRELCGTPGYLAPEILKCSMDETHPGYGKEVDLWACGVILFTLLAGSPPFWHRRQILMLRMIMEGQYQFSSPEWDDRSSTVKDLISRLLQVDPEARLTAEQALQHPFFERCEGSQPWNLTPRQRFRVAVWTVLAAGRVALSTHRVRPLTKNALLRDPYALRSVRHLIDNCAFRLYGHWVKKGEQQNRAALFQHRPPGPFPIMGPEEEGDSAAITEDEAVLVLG

[7] = target: T1, Phosphorylase b kinase gamma catalytic chain, liver/testis isoform (Homo sapiens); details: at 1 µM
[8] = target: Serine/threonine-protein kinase pim-1 (Homo sapiens) (UniProt P11309); details: at 0.1 µM
[9] = target: Serine/threonine-protein kinase pim-1 (Homo sapiens) (UniProt P11309); details: at 1 µM
[10] = target: Serine/threonine-protein kinase pim-2 (Homo sapiens) (UniProt Q9P1W9); details: at 0.1 µM
[11] = target: Serine/threonine-protein kinase pim-2 (Homo sapiens) (UniProt Q9P1W9); details: at 1 µM
[12] = target: Serine/threonine-protein kinase pim-3 (Homo sapiens) (UniProt Q86V86); details: at 0.1 µM
[13] = target: Serine/threonine-protein kinase pim-3 (Homo sapiens) (UniProt Q86V86); details: at 1 µM
[14] = target: T2, MAP kinase-activated protein kinase 5 (Homo sapiens) (UniProt Q8IW41); details: at 0.1 µM
T2 sequence (whole entry): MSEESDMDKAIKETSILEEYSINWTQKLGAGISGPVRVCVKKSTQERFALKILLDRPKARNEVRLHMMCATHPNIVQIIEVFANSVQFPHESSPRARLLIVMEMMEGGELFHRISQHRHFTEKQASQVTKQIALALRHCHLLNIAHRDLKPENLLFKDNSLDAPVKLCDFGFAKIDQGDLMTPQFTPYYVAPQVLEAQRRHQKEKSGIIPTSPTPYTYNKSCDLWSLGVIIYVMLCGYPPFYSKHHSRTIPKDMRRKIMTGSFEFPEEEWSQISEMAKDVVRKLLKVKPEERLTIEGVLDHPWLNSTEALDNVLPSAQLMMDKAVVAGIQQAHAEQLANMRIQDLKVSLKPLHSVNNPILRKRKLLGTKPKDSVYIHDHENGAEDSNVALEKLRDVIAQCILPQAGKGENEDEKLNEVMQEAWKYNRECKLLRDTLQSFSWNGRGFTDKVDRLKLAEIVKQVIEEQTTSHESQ

[15] = target: T2, MAP kinase-activated protein kinase 5 (Homo sapiens); details: at 1 µM
[16] = target: Serine/threonine-protein kinase SIK1 (Homo sapiens) (UniProt P57059); details: at 0.1 µM
[17] = target: Serine/threonine-protein kinase SIK1 (Homo sapiens) (UniProt P57059); details: at 1 µM
[18] = target: Serine/threonine-protein kinase SIK2 (Homo sapiens) (UniProt Q9H0K1); details: at 0.1 µM
[19] = target: Serine/threonine-protein kinase SIK2 (Homo sapiens) (UniProt Q9H0K1); details: at 1 µM
[20] = target: T3, Serine/threonine-protein kinase TBK1 (Homo sapiens) (UniProt Q9UHD2); details: at 0.1 µM;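 also: values are the mean TBK1 inhibition, taken from the GSK PKIS screening data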
T3 sequence (whole entry): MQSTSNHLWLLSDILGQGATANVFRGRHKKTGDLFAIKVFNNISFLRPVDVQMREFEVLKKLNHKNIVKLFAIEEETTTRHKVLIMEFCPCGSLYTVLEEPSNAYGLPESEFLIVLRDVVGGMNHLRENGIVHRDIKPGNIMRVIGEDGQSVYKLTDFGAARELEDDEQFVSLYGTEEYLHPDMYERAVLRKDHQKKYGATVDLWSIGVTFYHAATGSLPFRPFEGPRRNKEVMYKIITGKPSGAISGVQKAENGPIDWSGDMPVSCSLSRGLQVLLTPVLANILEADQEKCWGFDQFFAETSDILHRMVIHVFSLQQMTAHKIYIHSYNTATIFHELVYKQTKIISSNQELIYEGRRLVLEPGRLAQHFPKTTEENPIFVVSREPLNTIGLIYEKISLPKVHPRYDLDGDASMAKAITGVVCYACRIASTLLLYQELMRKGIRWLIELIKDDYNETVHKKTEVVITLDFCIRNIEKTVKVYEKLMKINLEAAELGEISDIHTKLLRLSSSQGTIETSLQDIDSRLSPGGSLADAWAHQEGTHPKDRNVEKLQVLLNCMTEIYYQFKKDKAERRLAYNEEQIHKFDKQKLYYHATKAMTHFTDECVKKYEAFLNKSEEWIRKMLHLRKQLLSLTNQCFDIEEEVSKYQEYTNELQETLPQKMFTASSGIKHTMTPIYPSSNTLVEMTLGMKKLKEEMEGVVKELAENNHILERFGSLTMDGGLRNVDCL

Chain of Serine/threonine-protein kinase SIK1 (Homo sapiens) (P57059 whole entry): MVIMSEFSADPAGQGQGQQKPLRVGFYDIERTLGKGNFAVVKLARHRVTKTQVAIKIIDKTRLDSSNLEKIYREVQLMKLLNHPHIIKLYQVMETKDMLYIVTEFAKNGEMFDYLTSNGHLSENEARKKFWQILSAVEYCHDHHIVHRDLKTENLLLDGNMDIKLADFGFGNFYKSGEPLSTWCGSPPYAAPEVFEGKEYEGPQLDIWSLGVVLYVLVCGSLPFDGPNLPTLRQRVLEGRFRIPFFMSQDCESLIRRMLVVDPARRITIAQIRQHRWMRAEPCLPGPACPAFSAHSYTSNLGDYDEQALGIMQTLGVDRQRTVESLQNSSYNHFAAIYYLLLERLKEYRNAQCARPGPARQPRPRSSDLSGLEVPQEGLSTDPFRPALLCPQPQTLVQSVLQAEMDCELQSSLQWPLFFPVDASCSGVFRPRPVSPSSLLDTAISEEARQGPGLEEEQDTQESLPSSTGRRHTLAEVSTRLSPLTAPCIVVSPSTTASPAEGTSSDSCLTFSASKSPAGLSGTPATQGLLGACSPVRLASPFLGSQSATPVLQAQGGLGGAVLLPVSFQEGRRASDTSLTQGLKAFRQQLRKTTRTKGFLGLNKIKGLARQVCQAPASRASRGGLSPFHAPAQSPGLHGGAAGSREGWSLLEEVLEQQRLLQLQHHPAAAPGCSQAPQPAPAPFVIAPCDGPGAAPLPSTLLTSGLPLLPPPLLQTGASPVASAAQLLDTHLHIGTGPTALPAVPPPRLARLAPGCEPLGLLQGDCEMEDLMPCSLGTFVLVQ
Chain of Serine/threonine-protein kinase MARK2 (Homo sapiens) (Q7KZI7 whole entry, the tested form may be a part): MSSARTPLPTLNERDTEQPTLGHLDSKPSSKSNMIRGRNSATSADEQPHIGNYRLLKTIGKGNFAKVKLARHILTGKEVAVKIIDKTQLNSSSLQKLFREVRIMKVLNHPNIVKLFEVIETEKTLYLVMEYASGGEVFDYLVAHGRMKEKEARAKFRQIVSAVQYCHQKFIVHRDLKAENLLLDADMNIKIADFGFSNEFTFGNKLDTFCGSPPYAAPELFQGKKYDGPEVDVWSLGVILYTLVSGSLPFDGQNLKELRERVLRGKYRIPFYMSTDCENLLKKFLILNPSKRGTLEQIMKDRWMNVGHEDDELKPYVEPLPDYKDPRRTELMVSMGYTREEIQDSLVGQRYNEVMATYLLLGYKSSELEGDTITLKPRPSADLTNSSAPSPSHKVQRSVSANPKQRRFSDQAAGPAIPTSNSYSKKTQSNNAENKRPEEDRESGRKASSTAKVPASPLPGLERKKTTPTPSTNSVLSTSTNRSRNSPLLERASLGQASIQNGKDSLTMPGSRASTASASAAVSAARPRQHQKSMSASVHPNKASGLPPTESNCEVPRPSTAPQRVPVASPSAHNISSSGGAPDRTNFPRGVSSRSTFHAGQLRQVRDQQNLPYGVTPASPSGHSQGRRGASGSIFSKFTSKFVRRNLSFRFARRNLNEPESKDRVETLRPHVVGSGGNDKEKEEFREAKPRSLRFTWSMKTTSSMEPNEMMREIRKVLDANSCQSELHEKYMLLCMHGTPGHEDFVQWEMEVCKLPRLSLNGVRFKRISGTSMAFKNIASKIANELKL
Chain of Serine/threonine-protein kinase SIK2 (Homo sapiens) (Q9H0K1 whole entry, looked up): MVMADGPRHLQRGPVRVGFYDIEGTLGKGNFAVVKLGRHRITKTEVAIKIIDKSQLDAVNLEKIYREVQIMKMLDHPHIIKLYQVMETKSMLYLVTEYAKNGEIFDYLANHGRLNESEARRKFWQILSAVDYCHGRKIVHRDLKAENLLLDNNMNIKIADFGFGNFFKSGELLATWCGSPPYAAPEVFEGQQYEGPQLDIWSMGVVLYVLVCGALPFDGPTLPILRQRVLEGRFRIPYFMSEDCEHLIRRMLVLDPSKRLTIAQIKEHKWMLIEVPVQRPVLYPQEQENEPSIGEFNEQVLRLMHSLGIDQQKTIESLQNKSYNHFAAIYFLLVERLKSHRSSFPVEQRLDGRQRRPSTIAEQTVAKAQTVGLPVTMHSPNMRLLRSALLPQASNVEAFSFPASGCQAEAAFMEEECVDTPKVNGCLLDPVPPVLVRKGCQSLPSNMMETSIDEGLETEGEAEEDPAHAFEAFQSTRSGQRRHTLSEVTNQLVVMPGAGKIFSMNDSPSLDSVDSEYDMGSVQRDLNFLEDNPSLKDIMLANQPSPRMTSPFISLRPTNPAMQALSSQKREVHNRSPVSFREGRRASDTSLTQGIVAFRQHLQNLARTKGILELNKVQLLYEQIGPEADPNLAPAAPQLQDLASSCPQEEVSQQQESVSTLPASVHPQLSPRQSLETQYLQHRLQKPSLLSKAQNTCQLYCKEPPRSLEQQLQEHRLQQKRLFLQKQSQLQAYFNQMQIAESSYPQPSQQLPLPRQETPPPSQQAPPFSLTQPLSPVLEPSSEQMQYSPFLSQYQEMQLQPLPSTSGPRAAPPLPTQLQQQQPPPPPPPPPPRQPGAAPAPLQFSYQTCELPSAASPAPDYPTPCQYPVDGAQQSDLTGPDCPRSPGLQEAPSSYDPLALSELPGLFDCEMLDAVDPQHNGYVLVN
Chain of Phosphorylase b kinase gamma catalytic chain, skeletal muscle/heart isoform (Homo sapiens) (Q16816 whole entry, looked up, canonical isoform): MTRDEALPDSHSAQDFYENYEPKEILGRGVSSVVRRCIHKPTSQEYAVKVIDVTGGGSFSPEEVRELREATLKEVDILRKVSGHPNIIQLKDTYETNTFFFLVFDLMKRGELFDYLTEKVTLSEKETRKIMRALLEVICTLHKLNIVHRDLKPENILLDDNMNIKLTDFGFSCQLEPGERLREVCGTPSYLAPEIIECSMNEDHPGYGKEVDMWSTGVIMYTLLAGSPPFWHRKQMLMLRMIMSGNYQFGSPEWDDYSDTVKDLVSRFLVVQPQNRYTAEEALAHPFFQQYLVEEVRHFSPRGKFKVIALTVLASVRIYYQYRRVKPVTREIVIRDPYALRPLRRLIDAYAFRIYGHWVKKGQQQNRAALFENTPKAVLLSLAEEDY
Chain of Serine/threonine-protein kinase pim-1 (Homo sapiens) (P11309 whole entry, looked up): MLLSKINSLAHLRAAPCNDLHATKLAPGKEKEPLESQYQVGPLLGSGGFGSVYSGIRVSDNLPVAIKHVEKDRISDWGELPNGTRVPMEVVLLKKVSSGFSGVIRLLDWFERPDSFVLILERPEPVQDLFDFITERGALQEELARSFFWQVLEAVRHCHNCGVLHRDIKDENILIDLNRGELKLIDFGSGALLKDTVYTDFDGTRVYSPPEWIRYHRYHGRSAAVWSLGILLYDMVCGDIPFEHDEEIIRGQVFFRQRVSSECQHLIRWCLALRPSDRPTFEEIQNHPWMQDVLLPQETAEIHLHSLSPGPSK
Chain of Serine/threonine-protein kinase pim-2 (Homo sapiens) (Q9P1W9 whole entry, looked up): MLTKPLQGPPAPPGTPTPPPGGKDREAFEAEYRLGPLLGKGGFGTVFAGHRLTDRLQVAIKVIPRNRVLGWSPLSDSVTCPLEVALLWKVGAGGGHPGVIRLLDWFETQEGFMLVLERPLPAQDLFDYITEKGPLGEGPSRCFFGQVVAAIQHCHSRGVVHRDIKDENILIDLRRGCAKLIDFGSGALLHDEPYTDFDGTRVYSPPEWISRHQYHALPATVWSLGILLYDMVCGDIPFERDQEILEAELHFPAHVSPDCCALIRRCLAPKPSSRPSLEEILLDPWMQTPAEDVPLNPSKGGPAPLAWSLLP

Compound | inhibition [1] | inhibition [2] | inhibition [3] | inhibition [4] | inhibition [5] | inhibition [6] | inhibition [7] | inhibition [8] | inhibition [9] | inhibition [10] | inhibition [11] | inhibition [12] | inhibition [13] | inhibition [14] | inhibition [15] | inhibition [16] | inhibition [17] | inhibition [18] | inhibition [19] | inhibition [20]
CN(C)CCCn1c(-c2nonc2N)nc2cnccc21 | 2.24% | -0.11% | -0.83% | 2.33% | 2.88% | 4.54% | 2.43% | 2.81% | 18.9% | -0.04% | 0.24% | -0.78% | 1.03% | 0.98% | -0.25% | 3.24% | 8.57% | -0.97% | 5.74% | 1.24%
ON=C1CCc2cc(-c3nc(C4CCNCC4)[nH]c3-c3ccncc3)ccc21 | 2.57% | 0.03% | -0.46% | 0% | 1.5% | 0.29% | -2.23% | 1% | 0.9% | 0.25% | 2.02% | -0.74% | -1.33% | -0.32% | -1.28% | -0.24% | 0.92% | -6.05% | 3.25% | 0.4%
COC(=O)c1cncc(/C=C/c2c(C)cc(O)cc2C)c1 | -0.07% | -0.51% | 1.51% | 1.77% | 4.16% | 4.23% | 6.97% | 1.57% | 1.55% | -0.56% | 0.09% | 0.93% | 3.35% | 1.73% | 2.57% | 19.2% | 84.3% | 5.81% | 20% | 1.26%
COc1cc2ncnc(Nc3ccc4c(cnn4Cc4ccccc4)c3)c2cc1OC | 3.96% | 0.55% | -0.09% | 3.79% | 8.41% | 2.67% | 2.41% | 0.14% | 1.19% | 0.05% | 2.31% | -0.75% | 1.06% | 0.57% | 0.85% | 4.47% | 5.69% | 4.37% | 3.7% | 0.22%
CN(c1ccc(NC(=O)Nc2ccc(OC(F)(F)F)cc2)cc1)c1ccnc(Nc2cccc(S(N)(=O)=O)c2)n1 | -1.52% | 0.55% | 0.28% | 1.77% | 9.58% | 3.6% | 2.53% | 0.23% | -0.84% | 0.55% | 0.39% | 0.72% | -1.83% | 0.88% | -0.8% | 3.04% | 7.29% | 0.98% | -0.49% | 0.04%
Cc1nc(-c2ccccc2)n2nc(NCCCN3CCOCC3)ncc12 | 0.71% | 0.65% | -0.06% | 0.52% | 4.26% | 3.22% | 3.98% | -0.82% | 0.37% | 0.19% | 0.05% | -0.2% | 1.5% | 0.74% | 0.74% | 3.53% | 5.24% | -0.49% | 4.81% | 1.18%
COc1cc(Nc2nccc(-c3cnn4ncccc34)n2)cc(OC)c1 | 20% | 0.79% | -0.31% | 7.9% | 39.2% | 2.69% | 15.6% | 1.41% | 6.3% | 1.22% | 6.78% | 4.42% | 10.6% | 0.14% | 1.55% | 8.12% | 32.3% | 3.15% | 39.1% | 3.49%
